34 compounds from the supplement of paper PMC7556523 can be followed below.

Values without a mark were called inactive.

The test system of assay [1] is Sporothrix brasiliensis CBS 133006. Briefly: growth inhibition relative to untreated control; higher = more growth inhibition (more antifungal activity), active = 80 or more; extreme values may be limits of the assay. Particulars: 1 µM; 48 h. Summed up: (§1)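 Before testing, the reference isolates were kept in brain heart infusion broth with 2% glucose at 36°C for 7 days to give yeast-form cells. These cells, at 1 x 10^5 CFU/ml, received library compounds at a final 1 μM and were held 48 h at 35°C in 5% CO2. Growth was checked by eye under an inverted light microscope and quantified spectrophotometrically in quadruplicate, and the value is percent growth inhibition versus untreated cells.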

Assay [2] relates to Sporothrix schenckii ATCC 32286. The assay is described as above. Particulars: 1 µM; 48 h. Summed up: as §1

As to `Cc1ccc(-c2cc(C(=O)Nc3cccnc3)c3cc(Br)ccc3n2)cc1`, the growth inhibition was 25.2% in assay [1] and 0% in assay [2].

Consider `Cc1ccc(Oc2ccc(NC(=O)CNc3ccccc3N3CCCC3=O)cc2)cc1`, for which the growth inhibition in assay [1] and in assay [2] was 0% throughout.

Consider `NC(=O)c1cc(Br)ccc1OCCOc1ccccc1`, for which the values for the growth inhibition in assay [1] and in assay [2] were 23.5% and 1.25%, respectively.

For the compound `O=C(C1CCN(c2nnc(-n3cccc3)s2)CC1)N1CCC(Cc2ccccc2)CC1`, the growth inhibition in assay [1] was 7.5%; in assay [2] it was 0.5%.

`Clc1ccc(Cl)c(CO[C@H]2CCCC[C@@H]2n2ccnc2)c1`: the growth inhibition in assay [1] was 18%; in assay [2], 5.5%.

As for `Cc1ccc(C(=O)Nc2ccc(S(=O)(=O)O)c3cc(S(=O)(=O)O)cc(S(=O)(=O)O)c23)cc1NC(=O)c1cccc(NC(=O)Nc2cccc(C(=O)Nc3cc(C(=O)Nc4ccc(S(=O)(=O)O)c5cc(S(=O)(=O)O)cc(S(=O)(=O)O)c45)ccc3C)c2)c1`, the growth inhibition in assay [1] is 28%; in assay [2], 19%.

Consider `Cc1cc(C)nc(-n2nc(C)cc2Nc2ccccc2)n1`, for which the growth inhibition was 17.2% in assay [1] and 1% in assay [2].

Consider `CS(=O)(=O)Cc1nc2ccccc2oc1=O`, for which the values for the growth inhibition in assay [1] and in assay [2] were 21.8% and 4.75%, respectively.

Take `O=C(NCc1ccoc1)N1CCN(Cc2ccc3c(c2)OCO3)CC1`: the growth inhibition in assay [1] was 7.5%; in assay [2], 6.25%.

Turning to `CCCS(=O)(=O)N1CCC(CO)(Cc2ccccc2C(F)(F)F)CC1`, the growth inhibition in assay [1] and in assay [2] was 0% throughout.

In the case of `CCC(=O)Nc1ccccc1C(=O)Nc1ccccn1`, the values for the growth inhibition in assay [1] and in assay [2] were 0% and 1.5%, respectively.

Regarding `CNCCC(Oc1ccc(C(F)(F)F)cc1)c1ccccc1` (stereo not drawn), the figures for the growth inhibition in assay [1] and in assay [2] were 7.75% and 2%, respectively.

Regarding `CC1CS(=O)(=O)CCN1/N=C/c1ccc([N+](=O)[O-])o1` (stereo not drawn), the growth inhibition in assay [1] was 6%; in assay [2], 7%.

For `COc1ccc2nccc(NC(=O)C3CCN(CCc4ccc(Cl)cc4)CC3)c2n1`, the results for the growth inhibition in assay [1] and in assay [2] were 39% and 0%, respectively.

In the case of `Clc1cccc(CO[C@H]2CCc3ccccc3[C@@H]2n2ccnn2)c1`, the results for the growth inhibition in assay [1] and in assay [2] were 15.8% and 3%, respectively.

For `CC[C@@H](CO)NCCN[C@@H](CC)CO`, the growth inhibition in assay [1] is 6.75%; in assay [2], 12.2%.

With `O=C(Cn1ccnc1[N+](=O)[O-])NCc1ccccc1`, the growth inhibition in assay [1] was 13.8%; in assay [2] it was 4%.

For the compound `COc1ccc(-c2cnc3cnc(-c4cccc(OC(C)C)c4)cn23)cc1`, the growth inhibition in assay [1] is 10.2%; in assay [2], 12%.

`Cc1ccc(NC(=O)c2nc[nH]c2C(=O)Nc2nc3ccccc3[nH]2)c(C)c1`: the growth inhibition in assay [1] is 17.8%; in assay [2] it was 1.25%.

Turning to `CCOc1ccccc1C(=O)Nc1cccc(-c2nc3ncccn3c2C)c1`, the growth inhibition in assay [1] is 6.75%; in assay [2], 12.2%.

On to `CC(C)(C)CN1C(=O)C(c2ccccc2)(c2ccccc2)N=C1N`, for which the growth inhibition in assay [1] was 17.8%; in assay [2] it was 4.25%.

On to `Cc1cc(Nc2ccc(C(F)(F)F)cc2)n2ccnc2n1`, for which the growth inhibition in assay [1] is 12.2%; in assay [2], 1%.

On to `COC(=O)c1cccc2oc(-c3cccc(OC)c3NC(=O)c3cc(-c4ccccc4)on3)nc12`, for which the growth inhibition in assay [1] is 7.5%; in assay [2], 0%.

Regarding `COc1ccc(-c2cncc3ccc(C(=O)NCCCn4ccnc4)nc23)cc1`, the growth inhibition in assay [1] was 16%; in assay [2], 16.5%.

As for `N=C(N)c1ccc(-c2cc(-c3ccccc3)on2)cc1`, the values for the growth inhibition in assay [1] and in assay [2] were 7% and 10.5%, respectively.

Take `Clc1cccc(C(c2ccc(CN3CCNCC3)cc2)n2ccnc2)c1` (stereo not drawn): the growth inhibition is 3% in assay [1] and 7% in assay [2].

For the compound `NCCCC(N)(C(=O)O)C(F)F` (stereo not drawn), the growth inhibition in assay [1] was 13.5%; in assay [2], 17.2%.

As for `O=C(Nc1ccnc(-c2cccnc2)n1)c1cc(C(F)(F)F)cc(C(F)(F)F)c1`, the growth inhibition in assay [1] is 2.5%; in assay [2], 0%.

For `Nc1ccc2ncnc(Nc3ccc(OCc4cccc(F)c4)c(Cl)c3)c2c1`, the growth inhibition in assay [1] was 12.8%; in assay [2], 8.25%.

In the case of `COc1ccc(Oc2ccc([C@@H](C)N(C)c3ncc4c(N)nc(N)nc4n3)cc2)cc1`, the growth inhibition was 5.75% in assay [1] and 4.25% in assay [2].

Turning to `CC(=O)NC[C@@H]1CN(c2ccc(N3CCOCC3)c(F)c2)C(=O)O1`, the growth inhibition was 1.75% in assay [1] and 12.5% in assay [2].

With `CC(C)(C)c1cc(C(=O)Nc2cccnc2)cc(C(=O)Nc2cccnc2)c1`, the growth inhibition in assay [1] is 6%; in assay [2] it was 4%.

For `Cc1ccc2nc(Cl)c(CNCc3cccs3)cc2c1`, the growth inhibition in assay [1] was 0%; in assay [2] it was 2.25%.

For `Cc1cc(C)c2cc(C(=O)NC3CCCCCCC3)[nH]c2c1`, the growth inhibition in assay [1] was 6%; in assay [2], 6.25%.
